This is one part of a sample in which hits are shown more often than they occur.
HT1080 IDH1KD tx = toxicity to HT-1080 IDH1 knockdown cells (counter line). HT-1080 IDH1 knockdown viability, ATP luminescence, 48 h. Potency, µM (titrated, usually from 46.1 µM), for inactives: at the top dose activity, negative = toxicity, actives largely listed as cytotoxic. hit rate 2% among 360,000. AID 686971;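 further: potency means the concentration at half of the fitted maximal effect; 0% = DMSO wells and -100% = cell-free medium wells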
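In this qHTS, HT-1080 cells depleted of IDH1 are exposed for 48 h at 37 °C to compound titrations. Toxicity is scored from CellTiter-Glo luminescence, with DMSO as full viability and medium alone as none.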
TDP1 cell CPT = growth inhibition of DT40 Tdp1-/-;hTDP1 cells with camptothecin (screen for TDP1 inhibitors). hit rate 12% among 420,000. chicken DT40 Tdp1-/-;hTDP1 cells + 20 nM CPT, ATP luminescence, 48 h. Potency, µM (doses to about 46.2 µM), without a hit: top-dose activity change, negative = growth inhibition, most hits filed as inhibitors; further: potency means the concentration at half of the fitted maximal effect; nearly all actives have a fitted effect of over 55% in size
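Chicken DT40 Tdp1-/- cells stably complemented with human TDP1 were seeded at 400 cells/well in medium containing 20 nM camptothecin, exposed to pin-transferred compounds, and grown at 37 °C for at least 48 hr. Viability was read as ATP luminescence.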
12-LOX inh = ALOX12 (human) lipoxygenase inhibition; purified 12hLO, xylenol orange hydroperoxide absorbance; hit rate 1.1% among 580,000; Potency, µM (doses to about 108 µM), without a hit: at the top dose activity change, negative = inhibition, most hits filed as inhibitors; AID 1671190; further: potency means the concentration at half of the fitted maximal effect
Target sequence (P18054 whole entry, looked up): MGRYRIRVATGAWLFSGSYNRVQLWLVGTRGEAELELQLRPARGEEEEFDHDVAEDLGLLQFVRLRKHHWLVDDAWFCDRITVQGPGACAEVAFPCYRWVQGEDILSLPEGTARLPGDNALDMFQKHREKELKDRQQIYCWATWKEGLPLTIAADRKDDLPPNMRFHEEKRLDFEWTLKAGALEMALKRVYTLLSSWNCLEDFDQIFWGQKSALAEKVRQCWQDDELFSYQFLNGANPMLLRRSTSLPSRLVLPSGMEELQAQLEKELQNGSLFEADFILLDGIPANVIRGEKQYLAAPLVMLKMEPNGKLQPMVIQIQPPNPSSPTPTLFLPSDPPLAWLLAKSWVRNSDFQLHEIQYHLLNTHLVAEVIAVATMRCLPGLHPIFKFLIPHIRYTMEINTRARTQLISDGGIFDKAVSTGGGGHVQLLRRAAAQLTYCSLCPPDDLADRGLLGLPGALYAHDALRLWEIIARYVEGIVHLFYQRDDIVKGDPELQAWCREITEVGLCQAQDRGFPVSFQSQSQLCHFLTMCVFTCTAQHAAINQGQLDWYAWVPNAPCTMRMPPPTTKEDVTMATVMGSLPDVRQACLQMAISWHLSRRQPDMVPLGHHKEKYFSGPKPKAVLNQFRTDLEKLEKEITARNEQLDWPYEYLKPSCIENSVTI
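Purified human 12hLO at 150 nM in 25 mM Hepes, 0.01% Triton X-100, pH 7.0, preincubated 15 min at room temperature with compound. Reaction started with 40 uM arachidonic acid, 30 min at room temperature. Hydroperoxide measured by Fe-xylenol orange, 573/405 nm absorbance ratio.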
IL-1B inflam inh = blocks inflammasome-driven IL-1 beta release | activity change, % at 57.5 µM | hit rate 4.7% among 360,000 | THP-1 LPS/ATP IL-1B secretion, AlphaLISA, 16 h; active compounds read low; in the data active means activity change below about -50%; inconclusive means mostly about -30% to -49%
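Secreted IL-1B measured by AlphaLISA bead assay after 16 h compound exposure of THP-1 cells; compounds (final up to 57.5 uM) added 1 h before LPS (250 ng/mL) and ATP (1.25 mM) stimulation; lower signal means less secretion.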
DT40 TDP1 no CPT = qHTS for Inhibitors of human tyrosyl-DNA phosphodiesterase 1 (TDP1): qHTS in cells in absence of CPT | DT40 Tdp1-/- hTDP1 cells, no CPT, ATP luminescence, 48 h | Potency, µM (top dose mostly 46.2 µM), for the others: top-dose activity change, negative = growth inhibition, usual class: inhibitors | hit rate 15% among 420,000; further: potency means the concentration at half of the fitted maximal effect; nearly all actives have a fitted effect of over 55% in size
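Cells were dispensed at 400 per well, compounds added by pin tool, plates incubated ≥48 hr at 37 °C, then CellTiter-Glo added for 30 min at room temperature before luminescence reading. Line: DT40 Tdp1-/- complemented with hTDP1; camptothecin omitted.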
HT1080-NT tox = kills 2HG-producing HT-1080-NT fibrosarcoma cells; HT-1080-NT fibrosarcoma viability, CellTiter-Glo ATP luminescence, 48 h; Potency, µM (series often up to 46.1 µM), inactives show at the highest dose activity, negative = less viability, hits mostly cytotoxic; hit rate 1.6% among 360,000; AID 686970;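 further: NT is the 2HG producing partner of a matched IDH1 knockdown line; potency means the concentration at half of the fitted maximal effect; 0% = DMSO-treated cells and -100% = media-only wells without cells; nearly all actives have a fitted effect of over 55% in size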
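Fibrosarcoma NT cells, 750 per well in 5% FBS RPMI, were exposed to compound for 48 hours. Viability: CellTiter-Glo luminescence.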
The depositor's hits bear a star; i = inactive; ? = inconclusive; · = no result shown; [ ] = remark or other dose. Unless noted, the call rests on the fitted dose curve; in most records, active means well fitted curve in the direction sought with a large enough effect; inconclusive means small, poorly fitted or top-dose-only effect, or another doubt; inactive means no such curve, though single readings can be large; an effect the other way counts as inactive or inconclusive. Unless noted, on the % scale 0 is the no-effect control and ±100 the full control effect.

SMILES | HT1080 IDH1KD tx | TDP1 cell CPT | 12-LOX inh | IL-1B inflam inh | DT40 TDP1 no CPT | HT1080-NT tox
COc1cc(S(=O)(=O)Nc2cccc(C)c2)ccc1NC(=O)c1ccncc1 | -18% | ? | 21% | -11 | 13µM* | -7%
Cc1cccc(NC(=O)c2c(F)c(F)c(F)c(F)c2F)c1 | -1% | -6% | -29% | -5 | 18% | -1%
S=C1Cc2ccccc2C(c2ccc(Cl)cc2)N1 (stereo not drawn) | -23% | ? | ? | 30 | 23µM* | -11%
CC(C)CN(C(=O)Cn1cnc2c1c(=O)n(C)c(=O)n2C)c1nc2ccccc2s1 | · | · | 12% | · | · | ·
O=C(c1ccncc1)N1CCCC(n2cc(-c3nc(C4CC4)no3)nn2)C1 (stereo not drawn) | · | · | 14% | · | · | ·
Cc1sc2nc(SCC(=O)C(C)(C)C)n(Cc3ccco3)c(=O)c2c1C | 6.3µM* | 13µM* | -24% | 20 | 13µM* | 7.1µM*
Cc1cc(=O)n2c(C(=O)Nc3ccc(C)c(C)c3)c(C(=O)Nc3ccccc3)sc2n1 | 8% | ? | 7% | -4 | 16µM* | 11%
Cc1ccc(CN(CCc2ccccc2)C(=O)c2ccc(C#N)cc2)s1 | · | · | -3% | · | · | ·
CC(=O)c1ccc(N2CCN(C(=O)CNC(=O)NCc3ccc(F)cc3)CC2)cc1 | · | · | -1% | · | · | ·
Cc1cccc(N2CCN(C(=O)c3cc(S(=O)(=O)N(C)C)ccc3N3CCCC3)CC2)c1C | -18% | ? | -2% | -58* | ? | -17%
CC(C)c1ccc(C(=O)Nc2ccc(N3CCOCC3)cc2)cc1 | ? | 18µM* | ? | 7 | 21µM* | ?
COC(=O)[C@@]12CCCN1[C@H](c1ccc(-c3ccc(OC)cc3)c(OC)c1)[C@H]1C(=O)N(C)C(=O)[C@H]12 | 10% | ? | ? | -1 | ? | 0%
C=CC(COCc1ccccc1)N(Cc1ccc(OC)cc1)S(=O)(=O)c1ccccc1Br (stereo not drawn) | 0% | ? | i | 24 | ? | -2%
Oc1ccccc1-n1c(-c2ccccc2)ccc1-c1ccccc1 | ? | ? | ? | -80* | -25% | ?
CCOc1ccccc1C(=O)Nc1c(C(=O)N2CCN(Cc3ccccc3)CC2)oc2ccccc12 | · | · | 2% | · | · | ·
O=C(CC1C(=O)NCCN1C(=O)Nc1ccc(C(F)(F)F)cc1)Nc1ccc(F)cc1 (stereo not drawn) | -24% | ? | ? | ? | ? | -29%
CCC(C(=O)NC(C)(C)C)n1c(C(c2ccccc2)c2ccccc2)nc2ccccc21 (stereo not drawn) | -14% | 18µM* | 9% | -3 | ? | -21%
CCCCNC(=O)C1(C)CCCCN1Cc1ccc(-c2ccccc2)cc1 (stereo not drawn) | ? | 13µM* | ? | 16 | 8.2µM* | ?
CC(=O)c1cn(CC(=O)NCc2ccc(F)cc2)c2ccccc12 | · | · | 62% | · | · | ·
Cc1noc2ncnc(Nc3ccc(F)cc3)c12 | · | 0% | 2% | · | -10% | ·
CCOc1ccc(C2CC=C(C(C)=O)CN2S(=O)(=O)c2ccc(C)cc2)cc1 (stereo not drawn) | ? | 23µM* | -15% | -3 | 23µM* | -11%
Cc1ccc(-c2noc(CCC(=O)NC3CCCc4ccccc43)n2)cc1 (stereo not drawn) | -23% | 9.2µM* | 0% | -12 | 2.3µM* | -27%
CCOC(=O)c1cc2c(=O)n3cccc(C)c3nc2n(CC(C)C)c1=NC(=O)c1ccco1 | -16% | ? | ? | -4 | 21µM* | 6%
Cn1cc([N+](=O)[O-])c(C(=O)N(Cc2ccccc2)Cc2ccccc2)n1 | -10% | ? | 4% | 10 | 26µM* | 4%
O=C(NCc1ccccn1)c1ccc2c(c1)N(Cc1ccccc1)CCS2 | -28% | ? | 7% | -24 | ? | -15%
SMILES | HT1080 IDH1KD tx | TDP1 cell CPT | 12-LOX inh | IL-1B inflam inh | DT40 TDP1 no CPT | HT1080-NT tox
CNC(=O)CCc1cn(Cc2ccc(C)cc2)c2ccccc12 | · | · | 17% | · | · | ·
CO[C@@H]1[C@@H](OC)[C@H](C)[C@@](O)(CC(=O)O)O[C@H]1[C@H](C)[C@H]1O[C@@]2(CC[C@@](C)([C@H]3CC[C@@](C)([C@@H]4O[C@@H]([C@H]5O[C@](C)(O)[C@H](C)C[C@@H]5C)C[C@@H]4OC4C[C@H](OC)[C@@H](OC)[C@H](C)O4)O3)O2)C[C@H](O)[C@H]1C (stereo partly drawn) | · | 0.6µM* | -2%[22.9 µM] | · | 0.34µM* | ·
C=CC[C@@H](CC(=O)N[C@@H](CO)Cc1ccccc1)C(=O)N[C@H](COC(=O)[C@@H](CC=C)Cc1ccc(F)cc1)C(C)(C)C | -7% | 16µM* | -3% | -8 | -80% | ?
Nc1ccc2cccc(O)c2c1 | -7% | ? | -13% | 20 | 13µM* | -19%
CCC(CNC(=O)c1c(C)nn(-c2ccccc2)c1Cl)c1ccccc1 (stereo not drawn) | 3% | 23µM* | -7% | -82* | 21µM* | 7%
CCCC(=O)Nc1nc2ccc(NC(=O)c3ccc(Br)o3)cc2s1 | -11% | ? | 47% | -61* | 23µM* | -18%
O=C([C@@H]1C[C@H](Oc2ccccc2)CN1C(=O)CCc1c[nH]c2ccccc12)N1CCOCC1 | · | · | 57% | · | · | ·
CC(=O)N1C[C@@H]2CCCN3CCC[C@@H]([C@H]23)[C@H]1CCCC(=O)Nc1ccccc1 | · | · | -13% | · | · | ·
CCn1cc(CN2CCc3nn(CC4CC4)c(=O)n3CC2)cn1 | · | · | 58% | · | · | ·
CN1/C(=C/C(=O)COC(=O)CN2C(=O)C3CC=CCC3C2=O)C(C)(C)c2ccccc21 (stereo not drawn) | -19% | ? | -3% | -11 | 16µM* | -7%
CCCCNC(=O)c1nn(C)c2c1CSc1ccccc1-2 | · | 16µM* | -21% | · | ? | ·
O=[N+]([O-])c1ccc(/C=N/NC2=NS(=O)(=O)c3ccccc32)cc1 | -5% | -13% | 1% | -17 | 4% | -4%
CC(=O)c1ccc(S(=O)(=O)NCCC(=O)NC2CCN(Cc3ccccc3)CC2)cc1 | 4% | -13% | ? | -87* | ? | -2%
COCCN1C(=O)CS(=O)(=O)C12CCN(C(=O)c1ccc(OC)cc1OC)CC2 | · | · | 5% | · | · | ·
CCOc1ccc(OCC)c(NC(=O)CSc2nc3c(c(=O)n(C)c(=O)n3C)n2C(C)C)c1 | 4%[9.24 µM] | 16µM* | 0% | -81* | 21µM* | -46%
COc1ccc(C(c2c(NC(=O)c3ccco3)sc(C)c2C)N2CCOCC2)cc1OC (stereo not drawn) | -3% | -28% | -25% | -10 | ? | -1%
CCOC(=O)c1c(-c2ccc(C)cc2)csc1NC(=O)C1CC=CCC1C(=O)O (stereo not drawn) | -9% | -7% | 9% | 17 | -24% | -1%
COCOc1cccc(CN2CCC2(C)C(=O)Nc2ccc(C)c(O)c2)c1 (stereo not drawn) | ? | 26µM* | -10% | -15 | 18µM* | -20%
Cc1ccc(C2CC(=O)Nc3c2c(C)nn3-c2ccc3nncn3n2)cc1C (stereo not drawn) | · | · | 7% | · | · | ·
Nc1ccc2c(c1)OC1(CCCCC1)O2 | 16% | ? | 13% | 9 | 16µM* | 0%
COCc1cc(C[C@@H]2CC[C@H](O)[C@@H](CN(C(=O)Nc3ccc(OC)cc3)C(=O)Nc3ccc(OC)cc3)O2)no1 | · | · | 14% | · | · | ·
Cc1ccc2nc(-c3ccc(Cl)cc3)c(Cc3cccc(Cl)c3)n2c1 | ? | ? | 0% | -12 | ? | ?
